Measured values published in paper PMC7862700, “An all-to-all approach to the identification of sequence-specific readers for epigenetic DNA modifications on cytosine”.

Key:
Experiment in all cases: DAPPL (digital affinity profiling via proximity ligation, sequencing); 10 mM Tris-HCl pH 7.5, 50 mM NaCl, 1 mM DTT, 4% glycerol, room temperature, 30 min; GST-TFs on glutathione beads, 16-mer random dsDNA library, 0.1% formaldehyde crosslink after washing; high values mean tight binding
Conditions in all cases: protein: recombinant; tags: N-terminal GST; dsDNA, one strand shown
[1] = molecular target: T1, FLI1 (Homo sapiens, UniProt Q01543 1-452)
T1 sequence: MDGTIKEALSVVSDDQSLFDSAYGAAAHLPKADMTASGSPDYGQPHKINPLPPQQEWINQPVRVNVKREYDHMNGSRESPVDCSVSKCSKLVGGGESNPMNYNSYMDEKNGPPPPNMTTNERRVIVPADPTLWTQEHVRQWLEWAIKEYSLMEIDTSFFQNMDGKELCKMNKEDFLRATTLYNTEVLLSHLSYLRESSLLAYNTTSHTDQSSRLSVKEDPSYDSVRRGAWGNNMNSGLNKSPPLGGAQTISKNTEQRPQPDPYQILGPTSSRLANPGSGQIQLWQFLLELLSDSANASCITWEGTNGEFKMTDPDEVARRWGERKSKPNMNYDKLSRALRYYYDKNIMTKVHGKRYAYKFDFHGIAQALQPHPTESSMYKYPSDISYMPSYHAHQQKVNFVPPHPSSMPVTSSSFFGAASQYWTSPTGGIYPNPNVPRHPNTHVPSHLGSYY
Summary of the method: (§1)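 Pools were built from human transcription factors expressed in yeast as GST fusions, captured on glutathione beads and DNA-barcoded, along with a tag-only sample. Incubation with 200 nmole of a 16-mer random double-stranded DNA library lasted 30 min at room temperature in Tris/NaCl/DTT/glycerol buffer, and was followed by washing, 0.1% formaldehyde crosslinking, proximity ligation, PCR amplification and Illumina NextSeq500 sequencing. Binding signal is the quotient of each hexamer's read frequency for a factor and its frequency for the tag-only sample.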

[2] = molecular target: T2, ELK1 (Homo sapiens, UniProt P19419 1-428)
T2 sequence: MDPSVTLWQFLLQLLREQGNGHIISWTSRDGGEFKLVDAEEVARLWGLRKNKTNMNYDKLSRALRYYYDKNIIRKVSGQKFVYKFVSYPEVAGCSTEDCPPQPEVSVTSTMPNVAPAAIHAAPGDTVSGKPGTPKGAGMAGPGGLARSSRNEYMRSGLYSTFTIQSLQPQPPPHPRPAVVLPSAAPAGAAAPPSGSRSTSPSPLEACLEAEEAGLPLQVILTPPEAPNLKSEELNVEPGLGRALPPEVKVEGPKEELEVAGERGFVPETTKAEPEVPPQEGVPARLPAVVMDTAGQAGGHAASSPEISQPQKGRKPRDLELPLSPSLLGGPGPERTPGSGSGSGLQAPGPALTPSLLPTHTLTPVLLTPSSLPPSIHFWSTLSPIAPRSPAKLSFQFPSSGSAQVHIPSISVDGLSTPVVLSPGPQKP
Summary of the method: as §1

[3] = molecular target: T3, GABPA (Homo sapiens, UniProt Q06546 1-454)
T3 sequence: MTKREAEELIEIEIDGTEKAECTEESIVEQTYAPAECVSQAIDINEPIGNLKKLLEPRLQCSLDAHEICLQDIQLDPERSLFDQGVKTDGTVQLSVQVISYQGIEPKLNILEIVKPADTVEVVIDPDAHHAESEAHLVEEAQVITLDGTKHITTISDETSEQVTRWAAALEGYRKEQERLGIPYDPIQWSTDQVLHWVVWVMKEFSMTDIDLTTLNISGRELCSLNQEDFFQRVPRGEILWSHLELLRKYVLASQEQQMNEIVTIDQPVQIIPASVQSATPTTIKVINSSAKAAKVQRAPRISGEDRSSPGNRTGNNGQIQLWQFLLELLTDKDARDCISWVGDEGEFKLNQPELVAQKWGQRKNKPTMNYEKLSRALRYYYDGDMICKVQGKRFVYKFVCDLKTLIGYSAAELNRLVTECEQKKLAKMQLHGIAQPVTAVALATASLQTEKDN
Summary of the method: as §1

[4] = molecular target: T4, ERG (Homo sapiens, UniProt P11308 1-479)
T4 sequence: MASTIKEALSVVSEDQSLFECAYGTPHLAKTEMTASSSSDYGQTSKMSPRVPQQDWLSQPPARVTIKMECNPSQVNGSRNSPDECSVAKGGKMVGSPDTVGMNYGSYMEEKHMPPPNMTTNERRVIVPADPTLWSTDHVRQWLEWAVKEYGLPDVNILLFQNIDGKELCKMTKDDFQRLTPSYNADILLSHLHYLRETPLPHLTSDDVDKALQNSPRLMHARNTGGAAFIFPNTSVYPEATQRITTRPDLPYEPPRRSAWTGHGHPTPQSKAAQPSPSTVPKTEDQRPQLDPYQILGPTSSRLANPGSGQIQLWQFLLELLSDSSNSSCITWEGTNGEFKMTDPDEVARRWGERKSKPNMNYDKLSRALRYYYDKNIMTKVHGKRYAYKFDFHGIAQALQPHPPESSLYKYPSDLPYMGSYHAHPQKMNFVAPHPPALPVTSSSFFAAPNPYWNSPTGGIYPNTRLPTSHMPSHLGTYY
Summary of the method: as §1

[5] = molecular target: ELF1 (Homo sapiens, UniProt P32519 1-619)
Chain of ELF1 (P32519 whole entry): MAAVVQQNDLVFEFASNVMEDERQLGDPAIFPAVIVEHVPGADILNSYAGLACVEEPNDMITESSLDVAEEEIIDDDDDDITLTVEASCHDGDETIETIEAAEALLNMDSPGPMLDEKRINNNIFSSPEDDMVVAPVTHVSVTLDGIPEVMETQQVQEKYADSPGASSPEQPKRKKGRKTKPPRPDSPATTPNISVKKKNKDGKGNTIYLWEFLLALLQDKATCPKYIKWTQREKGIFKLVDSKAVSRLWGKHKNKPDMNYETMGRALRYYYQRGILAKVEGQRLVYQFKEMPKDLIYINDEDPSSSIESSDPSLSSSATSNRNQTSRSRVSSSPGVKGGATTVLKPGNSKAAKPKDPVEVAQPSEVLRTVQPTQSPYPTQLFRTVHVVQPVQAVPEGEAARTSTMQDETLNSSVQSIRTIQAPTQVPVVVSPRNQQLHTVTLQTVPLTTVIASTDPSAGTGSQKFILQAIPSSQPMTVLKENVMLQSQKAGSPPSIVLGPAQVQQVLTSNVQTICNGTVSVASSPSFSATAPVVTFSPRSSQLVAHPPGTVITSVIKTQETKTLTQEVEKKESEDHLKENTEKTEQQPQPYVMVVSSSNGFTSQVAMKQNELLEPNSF
Summary of the method: as §1

[6] = molecular target: SPIB (Homo sapiens, UniProt Q01892 1-262)
Chain of SPIB (Q01892 whole entry): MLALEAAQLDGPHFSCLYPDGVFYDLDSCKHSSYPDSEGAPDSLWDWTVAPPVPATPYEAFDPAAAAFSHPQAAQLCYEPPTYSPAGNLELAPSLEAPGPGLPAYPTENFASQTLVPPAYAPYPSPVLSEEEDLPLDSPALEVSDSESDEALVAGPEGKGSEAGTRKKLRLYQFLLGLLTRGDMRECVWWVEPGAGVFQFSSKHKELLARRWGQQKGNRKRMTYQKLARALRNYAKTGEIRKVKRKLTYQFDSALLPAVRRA
Summary of the method: as §1

[7] = molecular target: SPI1 (Homo sapiens, UniProt P17947 1-270)
Summary of the method: as §1

[8] = molecular target: T5, ELK3 (Homo sapiens, UniProt P41970 1-407)
T5 sequence: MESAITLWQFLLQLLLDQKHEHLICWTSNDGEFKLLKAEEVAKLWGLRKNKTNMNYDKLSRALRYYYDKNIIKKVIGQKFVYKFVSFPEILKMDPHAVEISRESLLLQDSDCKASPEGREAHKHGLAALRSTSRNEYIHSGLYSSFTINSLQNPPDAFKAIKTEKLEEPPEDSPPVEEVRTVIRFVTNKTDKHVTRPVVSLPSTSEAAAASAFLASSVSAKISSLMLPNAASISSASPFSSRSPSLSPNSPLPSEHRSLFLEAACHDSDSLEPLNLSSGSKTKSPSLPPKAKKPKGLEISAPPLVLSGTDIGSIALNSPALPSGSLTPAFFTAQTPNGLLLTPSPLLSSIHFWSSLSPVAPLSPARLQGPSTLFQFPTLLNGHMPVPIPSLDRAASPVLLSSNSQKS
Summary of the method: as §1

[9] = molecular target: T6, EHF (Homo sapiens, UniProt Q9NZC4 1-300)
T6 sequence: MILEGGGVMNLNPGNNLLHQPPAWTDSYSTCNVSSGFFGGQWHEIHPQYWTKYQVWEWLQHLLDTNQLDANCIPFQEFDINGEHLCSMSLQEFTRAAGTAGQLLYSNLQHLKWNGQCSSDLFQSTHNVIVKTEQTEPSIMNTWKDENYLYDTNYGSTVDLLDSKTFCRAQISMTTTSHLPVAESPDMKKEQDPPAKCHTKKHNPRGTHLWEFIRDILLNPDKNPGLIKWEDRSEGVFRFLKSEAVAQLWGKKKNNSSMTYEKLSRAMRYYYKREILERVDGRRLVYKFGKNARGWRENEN
Summary of the method: as §1

| Sequence | binding signal [1] | binding signal [2] | binding signal [3] | binding signal [4] | binding signal [5] | binding signal [6] | binding signal [7] | binding signal [8] | binding signal [9] |
| --- | --- | --- | --- | --- | --- | --- | --- | --- | --- |
| GGCCCT | 1.09 fold enrichment (6-mer frequency, TF over GST control) | 1.08 fold enrichment (6-mer frequency, TF over GST control) | 1.11 fold enrichment (6-mer frequency, TF over GST control) | 1.1 fold enrichment (6-mer frequency, TF over GST control) | 1 fold enrichment (6-mer frequency, TF over GST control) | 1.15 fold enrichment (6-mer frequency, TF over GST control) |  |  |  |
| GCTTTT | 1.06 fold enrichment (6-mer frequency, TF over GST control) | 1.05 fold enrichment (6-mer frequency, TF over GST control) | 1.16 fold enrichment (6-mer frequency, TF over GST control) | 1 fold enrichment (6-mer frequency, TF over GST control) | 1.09 fold enrichment (6-mer frequency, TF over GST control) | 1.16 fold enrichment (6-mer frequency, TF over GST control) | 1.33 fold enrichment (6-mer frequency, TF over GST control) | 1.11 fold enrichment (6-mer frequency, TF over GST control) |  |
| TAAAGC | 1.03 fold enrichment (6-mer frequency, TF over GST control) | 1.12 fold enrichment (6-mer frequency, TF over GST control) | 1.11 fold enrichment (6-mer frequency, TF over GST control) |  | 1.05 fold enrichment (6-mer frequency, TF over GST control) | 1.06 fold enrichment (6-mer frequency, TF over GST control) | 1.05 fold enrichment (6-mer frequency, TF over GST control) | 1.09 fold enrichment (6-mer frequency, TF over GST control) | 1.02 fold enrichment (6-mer frequency, TF over GST control) |
| GCCCAT | 1.06 fold enrichment (6-mer frequency, TF over GST control) | 1.05 fold enrichment (6-mer frequency, TF over GST control) | 1.17 fold enrichment (6-mer frequency, TF over GST control) | 1.04 fold enrichment (6-mer frequency, TF over GST control) | 1.06 fold enrichment (6-mer frequency, TF over GST control) | 1.04 fold enrichment (6-mer frequency, TF over GST control) | 1.03 fold enrichment (6-mer frequency, TF over GST control) | 1.04 fold enrichment (6-mer frequency, TF over GST control) |  |
| AAGCCC | 1.04 fold enrichment (6-mer frequency, TF over GST control) | 1.07 fold enrichment (6-mer frequency, TF over GST control) | 1.11 fold enrichment (6-mer frequency, TF over GST control) |  | 1.08 fold enrichment (6-mer frequency, TF over GST control) | 1.07 fold enrichment (6-mer frequency, TF over GST control) | 1.04 fold enrichment (6-mer frequency, TF over GST control) |  |  |
| ACACCA | 1.01 fold enrichment (6-mer frequency, TF over GST control) | 1.15 fold enrichment (6-mer frequency, TF over GST control) |  | 1.01 fold enrichment (6-mer frequency, TF over GST control) | 1.05 fold enrichment (6-mer frequency, TF over GST control) |  |  |  | 1.04 fold enrichment (6-mer frequency, TF over GST control) |
| TGATCG | 1 fold enrichment (6-mer frequency, TF over GST control) | 1 fold enrichment (6-mer frequency, TF over GST control) | 1.03 fold enrichment (6-mer frequency, TF over GST control) |  | 1.03 fold enrichment (6-mer frequency, TF over GST control) | 1.12 fold enrichment (6-mer frequency, TF over GST control) | 1.03 fold enrichment (6-mer frequency, TF over GST control) | 1.17 fold enrichment (6-mer frequency, TF over GST control) | 1.13 fold enrichment (6-mer frequency, TF over GST control) |
| CCGGTC | 1.17 fold enrichment (6-mer frequency, TF over GST control) | 1.18 fold enrichment (6-mer frequency, TF over GST control) |  | 1.3 fold enrichment (6-mer frequency, TF over GST control) | 1.14 fold enrichment (6-mer frequency, TF over GST control) | 1.08 fold enrichment (6-mer frequency, TF over GST control) | 1.01 fold enrichment (6-mer frequency, TF over GST control) | 1.18 fold enrichment (6-mer frequency, TF over GST control) | 1.1 fold enrichment (6-mer frequency, TF over GST control) |
| CTCGTG | 1.19 fold enrichment (6-mer frequency, TF over GST control) | 1.09 fold enrichment (6-mer frequency, TF over GST control) | 1.28 fold enrichment (6-mer frequency, TF over GST control) |  | 1.16 fold enrichment (6-mer frequency, TF over GST control) | 1.05 fold enrichment (6-mer frequency, TF over GST control) |  | 1.11 fold enrichment (6-mer frequency, TF over GST control) | 1.07 fold enrichment (6-mer frequency, TF over GST control) |
| TAGTGC | 1.05 fold enrichment (6-mer frequency, TF over GST control) | 1.02 fold enrichment (6-mer frequency, TF over GST control) | 1.12 fold enrichment (6-mer frequency, TF over GST control) |  | 1.1 fold enrichment (6-mer frequency, TF over GST control) | 1.03 fold enrichment (6-mer frequency, TF over GST control) | 1.05 fold enrichment (6-mer frequency, TF over GST control) | 1.07 fold enrichment (6-mer frequency, TF over GST control) |  |
| TCATGA | 1.12 fold enrichment (6-mer frequency, TF over GST control) | 1 fold enrichment (6-mer frequency, TF over GST control) | 1.18 fold enrichment (6-mer frequency, TF over GST control) |  | 1.03 fold enrichment (6-mer frequency, TF over GST control) |  |  | 1.05 fold enrichment (6-mer frequency, TF over GST control) | 1.07 fold enrichment (6-mer frequency, TF over GST control) |
| TAATCG | 1.07 fold enrichment (6-mer frequency, TF over GST control) | 1.09 fold enrichment (6-mer frequency, TF over GST control) | 1.14 fold enrichment (6-mer frequency, TF over GST control) |  | 1.04 fold enrichment (6-mer frequency, TF over GST control) | 1.04 fold enrichment (6-mer frequency, TF over GST control) | 1.02 fold enrichment (6-mer frequency, TF over GST control) | 1.07 fold enrichment (6-mer frequency, TF over GST control) | 1.07 fold enrichment (6-mer frequency, TF over GST control) |
